Values joined by “and” are separate entries in the source; they are usually repeats but may differ in a detail not shown here. Equal values may be shown once. Hit rate of the full screen: of about 5,500 compounds, about 2,000 (36%) were called active. About 18% were inconclusive and are not listed. No stated cut-off is given here; in the data, active means normalized growth mostly below about 0.91 (no sharp cut-off); inconclusive means no clear call, values can overlap the other calls; inactive means mostly above about 0.92. Some of the results follow.
Experiment: chemical genetic growth profiling, strain panel (AID 1159580);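 further: tested at 20 µM; growth read once vehicle control cultures reached saturation at 30 °C; 1 = growth at the plate median or of vehicle wells; lower values mean less growth of the strain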
Details: S. cerevisiae deletion strains, growth OD

Measured: normalized growth

COc1cc2ccc(=O)oc2cc1O
inactive: locus YAL013W, strain DEP1, active compounds read low 1.03 | locus YAL021C, strain ccr4, active compounds read low 0.958 | locus YAL026C, strain drs2, active compounds read low 0.968 | locus YAL030W, strain snc1, active compounds read low 0.977 | locus YBL061C, strain skt5, active compounds read low 0.965 | locus YBR009C, strain hhf1, active compounds read low 1.01 | locus YBR021W, strain FUR4, active compounds read low 0.985 | locus YBR023C, strain chs3, active compounds read low 0.958 | locus YBR171W, strain sec66, active compounds read low 0.984 | locus YBR229C, strain ROT2, active compounds read low 0.946 | locus YBR231C, strain swc5, active compounds read low 0.966 | locus YBR279W, strain paf1, active compounds read low 0.96 | locus YCL011C, strain gbp2, active compounds read low 0.946 | locus YCL016C, strain dcc1, active compounds read low 0.94 | locus YCL029C, strain bik1, active compounds read low 0.979 | locus YCL069W, strain vba3, active compounds read low 0.98 | locus YCR088W, strain abp1, active compounds read low 0.985 | locus YDL005C, strain med2, active compounds read low 0.992 | locus YDL035C, strain GPR1, active compounds read low 0.97 | locus YDL040C, strain nat1, active compounds read low 0.973 | locus YDL074C, strain BRE1, active compounds read low 1.04 | locus YDL101C, strain DUN1, active compounds read low 0.999 | locus YDL185W, strain tfp1, active compounds read low 0.974 | locus YDL192W, strain arf1, active compounds read low 1 | locus YDR001C, strain nth1, active compounds read low 0.976 | locus YDR069C, strain doa4, active compounds read low 0.995 | locus YDR101C, strain arx1, active compounds read low 0.987 | locus YDR137W, strain rgp1, active compounds read low 1 | locus YDR150W, strain NUM1, active compounds read low 1 | locus YDR159W, strain sac3, active compounds read low 0.941 | locus YDR162C, strain NBP2, active compounds read low 0.953 | locus YDR195W, strain ref2 0.994 | locus YDR297W, strain sur2, active compounds read low 0.99 | locus YDR318W, strain mcm21, active compounds read low 0.992 | locus YDR334W, strain swr1, active compounds read low 0.959 | locus YDR335W, strain msn5, active compounds read low 0.96 | locus YDR388W, active compounds read low 1 | locus YDR392W, strain spt3, active compounds read low 0.883 | locus YDR502C, strain sam2, active compounds read low 0.999 | locus YEL003W, strain gim4, active compounds read low 0.987 | locus YEL037C, strain rad23, active compounds read low 0.974 | locus YEL061C, strain CIN8 (second series), active compounds read low 0.977 | locus YEL061C, strain CIN8, active compounds read low 0.987 | locus YER015W, strain faa2, active compounds read low 0.967 | locus YER016W, strain bim1, active compounds read low 0.949 | locus YER110C, active compounds read low 1.01 | locus YER111C, strain swi4, active compounds read low 0.967 | locus YER155C, strain BEM2 (second series), active compounds read low 1.01 | locus YER155C, strain BEM2, active compounds read low 1 | locus YER167W, strain BCK2, active compounds read low 0.984 | locus YFR010W, strain ubp6, active compounds read low 0.996 | locus YGL078C, strain dbp3, active compounds read low 1 | locus YGL086W, strain mad1, active compounds read low 0.998 | locus YGL167C, strain pmr1, active compounds read low 0.978 | locus YGL173C, strain kem1, active compounds read low 1.02 | locus YGL227W, strain vid30, active compounds read low 0.975 | locus YGL240W, strain doc1, active compounds read low 1 | locus YGL248W, strain PDE1, active compounds read low 0.998 | locus YGL253W, strain hxk2, active compounds read low 0.939 | locus YGR078C, strain PAC10, active compounds read low 1.02 | locus YGR135W, strain pre9, active compounds read low 1 | locus YGR252W, strain gcn5, active compounds read low 1 | locus YHR013C, strain ard1, active compounds read low 0.916 | locus YHR027C, strain rpn1, active compounds read low 0.968 | locus YHR030C, strain SLT2, active compounds read low 0.987 and 0.966 | locus YHR079C, strain IRE1 (second series), active compounds read low 1.01 | locus YHR079C, strain IRE1, active compounds read low 0.976 | locus YHR094C, strain hxt1, active compounds read low 0.992 | locus YHR129C, strain ARP1, active compounds read low 0.994 | locus YHR142W, strain chs7, active compounds read low 0.914 | locus YHR200W, strain rpn10, active compounds read low 0.991 | locus YIL066C, strain RNR3, active compounds read low 0.935 | locus YIL073C, strain SPO22, active compounds read low 1.01 | locus YIL125W, strain kgd1, active compounds read low 1 | locus YIR030C, strain dcg1, active compounds read low 0.996 | locus YJL092W, strain hpr5, active compounds read low 0.968 | locus YJL095W, strain BCK1 (second series), active compounds read low 0.987 | locus YJL095W, strain BCK1, active compounds read low 1.02 and 1.01 | locus YJL115W, strain asf1, active compounds read low 0.952 | locus YJL129C, strain trk1, active compounds read low 0.929 | locus YJL134W, strain LCB3, active compounds read low 0.982 | locus YJL154C, strain vps35, active compounds read low 0.973 | locus YJL164C, strain tpk1, active compounds read low 0.979 | locus YJL166W, strain qcr8, active compounds read low 1 | locus YJL168C, strain set2, active compounds read low 0.995 | locus YJL187C, strain SWE1 (second series), active compounds read low 1.03 | locus YJR043C, strain POL32, active compounds read low 0.954 | locus YJR066W, strain TOR1, active compounds read low 0.929 | locus YKL009W, strain mrt4, active compounds read low 1 | locus YKL068W, active compounds read low 0.992 | locus YKL085W, strain MDH1 (second series), active compounds read low 0.995 | locus YKL085W, strain MDH1, active compounds read low 0.995 | locus YKL160W, strain elf1, active compounds read low 0.931 | locus YKR001C, strain vps1, active compounds read low 0.987 | locus YKR026C, strain gcn3, active compounds read low 0.983 | locus YKR091W, strain srl3, active compounds read low 0.963 | locus YLL001W, strain dnm1, active compounds read low 1 | locus YLL026W, active compounds read low 0.971 | locus YLL041C, strain sdh2, active compounds read low 0.999 | locus YLR027C, strain aat2, active compounds read low 0.989 | locus YLR039C, strain RIC1, active compounds read low 0.971 | locus YLR058C, strain SHM2, active compounds read low 0.988 | locus YLR102C, strain apc9, active compounds read low 1 | locus YLR113W, strain HOG1, active compounds read low 1.04 | locus YLR221C, strain rsa3, active compounds read low 1.03 | locus YLR258W, strain gsy2, active compounds read low 0.95 | locus YLR262C, strain YPT6 (second series), active compounds read low 0.982 | locus YLR262C, strain YPT6, active compounds read low 0.969 | locus YLR268W, strain sec22, active compounds read low 1.01 | locus YLR320W, strain mms22, active compounds read low 1.01 | locus YLR330W, strain CHS5, active compounds read low 0.988 | locus YLR342W, strain FKS1 (second series), active compounds read low 0.988 | locus YLR342W, strain FKS1, active compounds read low 0.973 | locus YLR357W, strain rsc2, active compounds read low 0.947 | locus YLR370C, strain arc18, active compounds read low 0.964 | locus YLR371W, strain rom2, active compounds read low 0.994 | locus YLR384C, strain iki3, active compounds read low 0.941 | locus YLR418C, strain cdc73, active compounds read low 1 | locus YML016C, strain PPZ1, active compounds read low 0.986 | locus YML032C, strain rad52, active compounds read low 0.986 | locus YML120C, strain ndi1, active compounds read low 1 | locus YML124C, strain tub3, active compounds read low 1.01 | locus YMR058W, strain fet3, active compounds read low 0.971 | locus YMR078C, strain ctf18, active compounds read low 1 | locus YMR125W, strain sto1, active compounds read low 0.97 | locus YMR129W, active compounds read low 0.976 | locus YMR205C, strain PFK2, active compounds read low 1 | locus YMR223W, strain ubp8, active compounds read low 0.997 | locus YMR231W, strain pep5, active compounds read low 0.992 | locus YMR307W, strain GAS1, active compounds read low 0.904 | locus YNL067W, strain RPL9B, active compounds read low 1.06 | locus YNL071W, strain lat1, active compounds read low 0.986 | locus YNL183C, strain NPR1, active compounds read low 0.975 | locus YNL209W, strain ssb2, active compounds read low 0.968 | locus YNL233W, strain BNI4, active compounds read low 1.07 | locus YNL248C, strain rpa49, active compounds read low 0.903 | locus YNL250W, strain rad50, active compounds read low 1.01 | locus YNL271C, strain bni1, active compounds read low 0.994 | locus YNL298W, strain CLA4, active compounds read low 0.994 | locus YNL307C, strain MCK1, active compounds read low 1 | locus YNL322C, strain KRE1 (second series), active compounds read low 0.948 | locus YNR049C, strain mso1, active compounds read low 0.955 | locus YNR052C, strain pop2, active compounds read low 1.03 | locus YOL012C, strain htz1 0.802 | locus YOL147C, strain pex11, active compounds read low 0.999 | locus YOR001W, strain rrp6, active compounds read low 1.03 | locus YOR061W, strain CKA2, active compounds read low 0.975 | locus YOR069W, strain VPS5, active compounds read low 0.987 | locus YOR070C, strain gyp1, active compounds read low 0.975 | locus YOR080W, strain dia2, active compounds read low 0.967 | locus YOR083W, strain WHI5, active compounds read low 0.896 | locus YOR106W, strain vam3, active compounds read low 0.923 | locus YOR136W, strain idh2, active compounds read low 0.998 | locus YOR144C, strain elg1, active compounds read low 1 | locus YOR184W, strain ser1, active compounds read low 0.995 | locus YOR231W, strain MKK1, active compounds read low 0.976 | locus YOR265W, strain rbl2, active compounds read low 0.97 | locus YOR270C, strain vph1, active compounds read low 0.923 | locus YOR290C, strain snf2, active compounds read low 0.929 | locus YOR316C, strain cot1, active compounds read low 0.994 | locus YPL051W, strain arl3, active compounds read low 0.963 | locus YPL078C, strain atp4, active compounds read low 0.939 | locus YPL106C, strain sse1, active compounds read low 0.899 | locus YPL240C, strain hsp82, active compounds read low 0.987 | locus YPL241C, strain CIN2, active compounds read low 0.997 | locus YPL256C, strain CLN2, active compounds read low 1.01 | locus YPR119W, strain clb2, active compounds read low 0.995 | locus YPR141C, strain kar3, active compounds read low 0.989 | locus YPR163C, strain tif3, active compounds read low 0.989 | locus YPR167C, strain met16, active compounds read low 0.997 | strain wtn01, active compounds read low 1.01
